Data published in PubChem BioAssay (NCI).
About 79,000 compounds went through this panel and 15% of them were active in at least one assay; those are over-represented in the sample as a whole. Unmarked numbers belong to inactive results. The source made the active and inactive calls. No stated cut-off is given here; in the data, active means growth inhibition above about 70%; inactive means the rest.

Key:
[1] = NCI Yeast Anticancer Drug Screen. Data for the rad50 strain (AID 155);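 further: 0% = growth of vehicle-only cultures of the same strain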; details: S. cerevisiae rad50 strain growth inhibition; at 50.0 µM; stronger effect = higher value
In short: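 Vehicle-treated cultures provide the reference for the growth inhibition reported for compound-exposed, repair-deficient yeast.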

[2] = NCI Yeast Anticancer Drug Screen. Data for the mec2-1 strain (AID 157); details: S. cerevisiae mec2-1 strain, at 50.0 µM, stronger effect = higher value
In short: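 Growth inhibition is read against vehicle-treated controls after compound exposure of the mec2-1 yeast strain, which is defective in DNA damage repair or cell cycle control.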

[3] = NCI Yeast Anticancer Drug Screen. Data for the sgs1 mgt1 strain (AID 161);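 further: 0% = growth of cultures given vehicle only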; details: S. cerevisiae sgs1 mgt1 strain, at 50.0 µM, stronger effect = higher value
In short: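 Percent growth inhibition was derived by comparing compound-exposed mutant yeast with vehicle-exposed cultures. The strain carries alterations in DNA damage repair.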

[4] = NCI Yeast Anticancer Drug Screen. Data for the cln2 rad14 strain (AID 165);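 further: 0% = growth equal to vehicle treated cultures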; details: S. cerevisiae cln2 rad14 strain, at 50.0 µM, stronger effect = higher value
In short: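 Growth inhibition, relative to vehicle-treated controls, is the read-out. The test organism is a yeast strain with defined genetic alterations, cln2 rad14.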

[5] = NCI Yeast Anticancer Drug Screen. Data for the bub3 strain (AID 167); details: S. cerevisiae bub3 mutant strain, at 50.0 µM, stronger effect = higher value
In short: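 Mutant yeast screening strain plus compound; vehicle-treated cultures serve as the 0% inhibition reference.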

[6] = NCI Yeast Anticancer Drug Screen. Data for the mlh1 rad18 strain (AID 175); details: S. cerevisiae mlh1 rad18 strain growth inhibition; at 50.0 µM; stronger effect = higher value
In short: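 Cells of a genetically altered yeast strain, deficient in DNA damage repair, were treated with compound. Their growth was then compared with that of vehicle-treated cultures to give inhibition.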

| Compound | growth inhibition [1] | growth inhibition [2] | growth inhibition [3] | growth inhibition [4] | growth inhibition [5] | growth inhibition [6] |
| --- | --- | --- | --- | --- | --- | --- |
| CCCCN(CCCC)CC(O)c1cc(Cc2ccccc2)nc2c(Cl)cc(Cl)cc12 (stereo unspecified) | 95.3% (active) | 95.5% (active) | 96.8% (active) | 89.8% (active) | 95% (active) | 96.2% (active) |
| COc1c(NC(=O)CC(C)=O)cccc1NC(=O)CC(C)=O | -1.2% | 14.4% | -2.05% | 7.95% | -8.25% | -11.3% |
| CNCC(O)(C(=O)O)C(=O)O | -12.6% | -45.9% | -32.9% | 6.05% | -29.1% | -7.95% |
| CCCCOC(=O)CC1CCCCC1 | -15.3% | -8.95% | -30.8% | -6.1% | -5.6% | -10.2% |
| O=C(COC(=O)c1ccccc1)c1ccc(-c2ccccc2)cc1 | -3.25% | 16.3% | 11.8% | 30.4% | 14.2% | 11.7% |
| CNC(=S)N(C)c1ccccc1 | 0.6% | -9.85% | -15.9% | -57.4% | 8.05% | -23.3% |
| Cc1cccc(NC(=S)NC2CCCCC2)c1 | 2.75% | 11.7% | -3.1% | 12.7% | 7% | 9.4% |
| Cc1occc1C(=S)Nc1ccc(Cl)c(OCC(=O)OC(C)(C)C)c1 | 49% | 50.6% | 49.2% | 40.2% | 46.6% | 38.9% |
| CCOC(=O)c1ccc2c(c1)Cc1c-2cc(Br)c(N)c1Br | 78.5% (active) | 3.1% | 45% | 9.15% | 18.4% | 47% |
| CCOC(=O)C1C(C)NC(C)C(C(=O)OCC)C1c1ccccc1Cl (stereo unspecified) | 11.1% | 6.25% | 6.35% | 4.25% | 2.9% | 9.8% |
| C=CCNC(=O)CC(C)(C)C | 25.6% | 12.3% | 0.35% | 9.3% | 23.9% | 20.2% |
| Clc1nc2ccccc2c2ccccc12 | 36.5% | -3.6% | -4% | 29.5% | -13.2% | 4.5% |
| CNCCC(Oc1ccccc1OC)c1ccccc1 (stereo unspecified) | 30.2% | 8.9% | -1.2% | 10.8% | 5.25% | 19.1% |
| O=C1OCc2c[n+]([O-])ccc21 | -17.4% | -9.2% | -6.85% | -30.2% | 0.65% | 4.35% |
| CCC(=O)N(C)C1(C#N)CCCCC1 | 29.4% | -42.9% | 13% | 0.1% | 4.85% | 24.2% |
| CCCCN(CCCC)CC(O)c1cc(-c2cccc(I)c2)nc2c(Cl)cc(Cl)cc12 (stereo unspecified) | 38.6% | 4.4% | -4.75% | -11.1% | -6.15% | 29.3% |
| CCOC(=O)C(NNc1ccccc1)C(=O)C(F)(F)F (stereo unspecified) | 10.9% | 3.2% | -9.3% | -18.8% | 1.35% | 18.6% |
| Cc1ccc(NC(=S)NC(=O)c2cccc([N+](=O)[O-])c2)cc1C | 1.8% | 15.5% | 14.5% | -26.7% | 0.6% | 11.7% |
| CC(C)Sc1nc(NC(=O)N(C)N=O)cc(=O)[nH]1 | -3.4% | -3.45% | 19.6% | 27.5% | -9.95% | -32.1% |
| COc1cc(C2=N/C(=C\c3cc(Br)cc(Br)c3O)C(=O)O2)cc(OC)c1OC | 83.2% (active) | 94.5% (active) | 88.2% (active) | 98.7% (active) | 98.5% (active) | 92.3% (active) |
| CN(CC(=O)NC(=O)c1ccccc1)c1ccccc1 | 4% | -2% | 8.85% | -0.75% | 11% | 3.2% |

| Compound | growth inhibition [1] | growth inhibition [2] | growth inhibition [3] | growth inhibition [4] | growth inhibition [5] | growth inhibition [6] |
| --- | --- | --- | --- | --- | --- | --- |
| Cc1cccc(C)c1OC(=O)Nc1ccccc1 | 3.75% | -18.6% | 4.3% | -46.5% | 9.7% | -8.95% |
| Cc1cc(Cl)ccc1-n1nc(C)c2c(N)nc(N)nc21 | 17.4% | 6.5% | 13.7% | -1.55% | 24.7% | 23.1% |
| CCCCCCCCCCCCCCCCCCCCc1ccccc1 | 25.9% | 10.3% | 1.2% | 12.7% | -14.2% | 26.4% |
| CN(C)CCC1(C2=CCCC2)CC/C(=C\c2ccc3c(c2)OCO3)C1=O (stereo unspecified) | 4.85% | -13.7% | -22.2% | 16.4% | -2.55% | 17.5% |
| O=C(Nc1cc([N+](=O)[O-])ccc1Cl)c1ccc(F)cc1 | 13.2% | 6.4% | 14.6% | 17.8% | 28.9% | 19.8% |
| CCc1cccc(CC)c1N=C(NC(=O)c1ccc(Br)cc1)SC | -17.6% | -16.5% | -4.7% | -6.75% | -17.1% | -5.65% |
| COc1ccc2c(c1)C(=O)[C@@](Nc1ccc(C=O)cc1)(OC)[C@@](OC)(c1ccc([N+](=O)[O-])cc1)O2 | 9.3% | -3.05% | 29.9% | 2.3% | -9.45% | 12.4% |
| COC(=O)c1c(O)c(C#N)c2[nH]c3ccccc3n2c1=O | -22.6% | -16.6% | -10.6% | 7.85% | -4.4% | -18.4% |
| Cc1ccn2c(-c3ccccc3)nnc2c1 | -23.6% | -17.7% | -14.6% | -11.8% | -18.1% | -16% |
| OCC(O)C(O)C(O)CN=Cc1ccccc1O (stereo unspecified) | -7.45% | -2.25% | 10.4% | -7.8% | -1.15% | 12.3% |
| CN(C)Cc1ccccc1O | 4.15% | 17.6% | -3.6% | -17.6% | 5.65% | -51.5% |
| Cc1ccc2c(c1)c1ccc3c(c1n2C)C(=O)C=CC3=O | 3.25% | 30.7% | 74.8% (active) | 2.55% | 62.6% | 74% (active) |
| Clc1cccc2c(SCCCCCSc3c4ccccc4nc4c(Cl)cccc34)c3ccccc3nc12 | -3.45% | -8.9% | -22.4% | -33.5% | -23.9% | -24.6% |
| N#C/C(=C1\N=C(c2ccccc2O)Oc2ccccc21)c1ccc([N+](=O)[O-])cc1 | 6.85% | -11.9% | 13.1% | -0.7% | 4.35% | -13.6% |
| COC(=O)C1C2CC3C(C2=O)C31 (stereo unspecified) | 6.45% | -4.7% | 4.45% | 21.1% | 20.4% | 6.85% |
| O=C(CCc1cc(O)cc(O)c1)NCCc1cc(OCc2ccccc2)cc(OCc2ccccc2)c1 | 28.7% | 24.7% | 45% | 33.2% | 27.1% | -42.6% |
| Cn1c(=O)c2sc3cc4c(cc3c2c2ccccc21)sc1c(=O)n(C)c2ccccc2c14 | 23.2% | -8.1% | 22.9% | 3.85% | 23.2% | 24.9% |
| O=C1Nc2ccccc2C1(N1CCCCC1)N1CCCCC1 | 35.9% | 21.9% | 18.5% | 7.9% | 33.6% | 26.6% |
| OCCCSc1ccccc1SCCCO | -1.4% | -2.45% | 3.5% | -1.7% | 3.75% | 5.1% |
| CNC(=O)CC(=O)NC | -20.4% | -9.55% | -16.9% | 6.15% | 8.2% | -10.1% |
